This passage reports PBM binding z-score results from the supplement of paper PMC6555819.

Holding throughout (experiment): PBM binding z-score (relative to random genomic background probes); higher = stronger binding; sequences stand for … in GC…GCGATTGACAGCGTAGAATGAAGG
Experiment [1] concerns FXR:RXRa (NR concentration 270 nM, RXRa partner concentration 90 nM). In outline: (§1)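 Scanned fluorescence from custom Agilent 4×180K protein-binding microarrays was regression-normalized. Binding z-scores use random background probes as reference. Ligand-free nuclear receptor dimers were incubated on the arrays for 1 h and detected with antibodies against each partner (one per run).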

The subject of experiment [2] is LXRa:RXRa (NR concentration 270 nM, RXRa partner concentration 90 nM). In outline: as §1
For experiment [3], the system named is LXRa homodimer (NR concentration 270 nM). The procedure, abridged: as §1
Experiment [4] has as its system LXRb:RXRa (NR concentration 270 nM, RXRa partner concentration 90 nM). In outline: as §1
Experiment [5] has as its system LXRb homodimer (NR concentration 270 nM). The procedure, abridged: as §1
Experiment [6] deals with PPARa:RXRa (NR concentration 270 nM, RXRa partner concentration 90 nM). In outline:
as §1

Experiment [7] concerns PPARg:RXRa (NR concentration 180 nM, RXRa partner concentration 90 nM). In outline: as §1
Experiment [8] concerns PPARg:RXRa 270nM:90nM, anti-RXR (NR concentration 270 nM, RXRa partner concentration 90 nM). The procedure, abridged: as §1
The subject of experiment [9] is PPARg:RXRa 30nM:10nM, anti-RXR (NR concentration 30 nM, RXRa partner concentration 10 nM). The procedure, abridged:
as §1

Experiment [10] relates to PPARg:RXRa 90nM:30nM, anti-RXR (NR concentration 90 nM, RXRa partner concentration 30 nM). The procedure, abridged:
as §1

In experiment [11] the test system is PPARg:RXRa DBDmut IVT, anti-RXR (DBD mutation: RXRa K156A/R161A, NR concentration 270 nM, RXRa partner concentration 90 nM). In outline:
as §1

Experiment [12] has as its system PPARg:RXRa IVT, anti-PPARg (NR concentration 270 nM, RXRa partner concentration 90 nM). In outline: as §1
Experiment [13] concerns PPARg DBDmut:RXRa IVT, anti-PPARg (DBD mutation: PPARg1 K132A/R137A, NR concentration 270 nM, RXRa partner concentration 90 nM). The procedure, abridged: as §1
For experiment [14], the system named is PPARg DBDmut IVT, anti-PPARg (DBD mutation: PPARg1 K132A/R137A, NR concentration 270 nM). The procedure, abridged: as §1
For experiment [15], the system named is PPARg homodimer (NR concentration 180 nM). In outline:
as §1

Experiment [16] relates to PXR:RXRa (NR concentration 270 nM, RXRa partner concentration 90 nM). In outline: as §1
The subject of experiment [17] is PXR homodimer (NR concentration 270 nM). The procedure, abridged:
as §1

The test system of experiment [18] is RARa:RXR (NR concentration 270 nM, RXRa partner concentration 90 nM). In outline: as §1
In experiment [19] the test system is RARa homodimer (NR concentration 270 nM). In outline:
as §1

The test system of experiment [20] is RARb:RXRa (NR concentration 270 nM, RXRa partner concentration 90 nM). The procedure, abridged: as §1

As for TAGCCTAGGTCATTGGGCCAGAATAGTACGCATC, the PBM binding z-score was 4.53 in [1]; 3.53 in experiment [2]; 0.524 in experiment [3]; 2.31 in experiment [4]; 0.302 in [5]; 4.07 in [6]. Moreover, the PBM binding z-score in experiment [7] amounted to 3.79; in experiment [8], 3.88; in experiment [9] it was 1.11; in experiment [10], 2.46; in experiment [11], 2.63; in experiment [12], 3.68. The PBM binding z-score in experiment [13] is -0.385; in experiment [14] it was -0.0458; in [15], 1.41; in experiment [16], 1.51; in experiment [17], -0.537; in [18], 2.26. In addition, the PBM binding z-score came to 0.079 in experiment [19] and 3.53 in experiment [20].
Take CGTCCAATGTCAAGGTCAGTGAAAGAGACTCGAA: the PBM binding z-score was 2.47 in experiment [1]; 1.92 in [2]; 0.422 in experiment [3]; 1.76 in experiment [4]; 0.286 in experiment [5]; 2.67 in experiment [6]. Also, the PBM binding z-score in experiment [7] is 0.791; in [8], 1; in [9], -0.104; in experiment [10], 0.482; in experiment [11], 0.498; in experiment [12] it was 1.27. Also, the PBM binding z-score was 0.404 in experiment [13]; -0.348 in [14]; 2.25 in [15]; 2.17 in experiment [16]; 0.697 in experiment [17]; 2.26 in experiment [18]. Further, the PBM binding z-score in experiment [19] came out at 0.775; in [20], 3.69.
Turning to ATCTCTAGTTAAAGTTCAGTGAAAGATCGATAGA, the PBM binding z-score in experiment [1] was determined as 1.49; in experiment [2] it was 2.07; in experiment [3], 2.94; in experiment [4], 1.57; in [5] it was 1.33; in experiment [6], 1.78. In addition, the PBM binding z-score in [7] is 1.74; in experiment [8] it was 3.2; in experiment [9] it was 1.74; in experiment [10], 2.89; in experiment [11], 0.143; in [12] it was 0.671. Further, the PBM binding z-score in [13] amounted to 0.424; in [14], 1.48; in experiment [15], 2.14; in experiment [16], 2.29; in experiment [17], 2.21; in experiment [18] it was 1.41. The PBM binding z-score is 2.45 in experiment [19] and 2.61 in experiment [20].
As for AGAACGAGGGCACGCTGAGTTGAGAGCAGAGTAG, the PBM binding z-score is 1.03 in [1]; 1.06 in experiment [2]; -0.514 in [3]; 0.188 in [4]; -0.934 in experiment [5]; 2.12 in experiment [6]. Further, the PBM binding z-score was found to be 2.05 in experiment [7]; 1.81 in [8]; 0.0205 in experiment [9]; 0.958 in experiment [10]; 4.1 in experiment [11]; 3.68 in experiment [12]. The PBM binding z-score in experiment [13] worked out at 0.22; in [14], 0.203; in experiment [15], 0.469; in [16] it was 1.01; in experiment [17], 0.0274; in experiment [18] it was 1.35. The figures for the PBM binding z-score in experiment [19] and in experiment [20] were -0.318 and 2.54, respectively.
As for CCTGCTAGATCAATGGTCAGCTAAAGCAGCTCGC, the PBM binding z-score in experiment [1] is -0.932; in experiment [2] it was -0.902; in [3], -0.811; in [4], -0.945; in experiment [5], -0.566; in [6], -0.697. The PBM binding z-score was -0.182 in experiment [7]; 0.115 in experiment [8]; -0.8 in [9]; -0.292 in experiment [10]; -0.539 in experiment [11]; -0.867 in experiment [12]. Moreover, the PBM binding z-score was -1.21 in [13]; -1.31 in experiment [14]; -0.942 in [15]; -0.879 in experiment [16]; -0.691 in experiment [17]; -0.744 in [18]. Moreover, the PBM binding z-score in [19] was -0.962; in experiment [20], -0.116.
Regarding TATACCGGGTCAAAGGCCAGAGTACGAATGTCGA, the PBM binding z-score in experiment [1] came to 5.68; in experiment [2] it was 5.19; in experiment [3] it was 1.56; in experiment [4] it was 3.95; in [5] it was 1.32; in experiment [6], 6.35. In addition, the PBM binding z-score in [7] was 8.61; in experiment [8], 7.39; in experiment [9] it was 6.12; in [10], 7.45; in experiment [11], 2.58; in [12], 5.47. In addition, the PBM binding z-score in [13] was 0.885; in experiment [14], 1.2; in experiment [15] it was 2.12; in experiment [16] it was 3.61; in [17], 0.647; in [18], 4.89. For the same sequence, the PBM binding z-score was 0.935 in experiment [19] and 3.88 in [20].
For CGAACCAGGTCAAGGACAGTGAATCTCCGCACGC, the PBM binding z-score in [1] is 4.75; in [2], 2.98; in [3], 0.32; in [4] it was 2.36; in [5], -0.00984; in experiment [6], 4.52. For the same sequence, the PBM binding z-score in [7] was 4.96; in [8], 4.26; in [9], 1.28; in [10], 3.31; in experiment [11], 4.75; in [12], 5.44. Further, the PBM binding z-score worked out at 0.626 in experiment [13]; 1.5 in experiment [14]; 2.06 in [15]; 2.01 in experiment [16]; 0.853 in [17]; 3 in experiment [18]. The PBM binding z-score in experiment [19] was 0.303; in experiment [20], 4.04.
